Source: the supplement of paper PMC8728848
This is one part of a sample in which the strongest signals are shown more often than they occur.

What was measured:
Assay in all cases: glycan array binding signal (z-score within array); higher = stronger binding
[1] = test system: Gal(b1-3)GlcNAc(b1-3)GalNAc; conditions: glycan notation: IUPAC condensed, linker removed
Summary of the method: (§1)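 From the Consortium for Functional Glycomics database, 3228 arrays were curated, keeping only those whose protein sequence was available. Binding is given as a within-array Z-score averaged across arrays sharing a protein sequence and across linkers. Negative Z-scores can be read as non-binding.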

Gal(b1-3)GlcNAc6S = conditions: glycan notation: IUPAC condensed, linker removed
Summary of the method: as §1

Gal(b1-3)GlcNAc = conditions: glycan notation: IUPAC condensed, linker removed
Summary of the method: as §1

[2] = test system: Gal(b1-3)[Fuc(a1-4)]GlcNAc(b1-2)Man(a1-3)[Gal(b1-3)[Fuc(a1-4)]GlcNAc(b1-2)Man(a1-6)]Man(b1-4)GlcNAc(b1-4)GlcNAc; conditions: glycan notation: IUPAC condensed, linker removed
Summary of the method: as §1

[3] = test system: Gal(b1-3)[Fuc(a1-4)]GlcNAc(b1-2)Man(a1-3)[Gal(b1-3)[Fuc(a1-4)]GlcNAc(b1-2)Man(a1-6)]Man(b1-4)GlcNAc(b1-4)[Fuc(a1-6)]GlcNAc; conditions: glycan notation: IUPAC condensed, linker removed
Summary of the method: as §1

[4] = test system: Gal(b1-3)[Fuc(a1-4)]GlcNAc(b1-3)Gal(b1-4)[Fuc(a1-3)]GlcNAc; conditions: glycan notation: IUPAC condensed, linker removed
Summary of the method: as §1

[5] = test system: Gal(b1-3)[Fuc(a1-4)]GlcNAc(b1-2)Man; conditions: glycan notation: IUPAC condensed, linker removed; mutation: R125K
Summary of the method: as §1

[6] = test system: Gal(b1-3)[Fuc(a1-4)]GlcNAc(b1-3)Gal(b1-4)GlcNAc; conditions: glycan notation: IUPAC condensed, linker removed
Summary of the method: as §1

CHI3L1 (Homo sapiens), P36222, sequence (P36222 whole entry): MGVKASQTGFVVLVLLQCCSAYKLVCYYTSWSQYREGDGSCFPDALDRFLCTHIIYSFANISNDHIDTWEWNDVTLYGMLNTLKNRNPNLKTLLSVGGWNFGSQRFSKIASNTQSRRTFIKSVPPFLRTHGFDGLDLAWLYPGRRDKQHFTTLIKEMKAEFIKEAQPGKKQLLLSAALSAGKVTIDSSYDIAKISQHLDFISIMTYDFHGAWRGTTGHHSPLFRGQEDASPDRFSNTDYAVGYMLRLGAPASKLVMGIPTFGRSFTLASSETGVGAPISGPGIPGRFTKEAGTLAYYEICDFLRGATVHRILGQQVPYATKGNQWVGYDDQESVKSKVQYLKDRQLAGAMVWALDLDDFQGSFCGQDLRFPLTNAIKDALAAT
SRLC (Mus musculus), Q8VIF6, sequence (Q8VIF6 other isoform, or with tags, fused parts or gaps): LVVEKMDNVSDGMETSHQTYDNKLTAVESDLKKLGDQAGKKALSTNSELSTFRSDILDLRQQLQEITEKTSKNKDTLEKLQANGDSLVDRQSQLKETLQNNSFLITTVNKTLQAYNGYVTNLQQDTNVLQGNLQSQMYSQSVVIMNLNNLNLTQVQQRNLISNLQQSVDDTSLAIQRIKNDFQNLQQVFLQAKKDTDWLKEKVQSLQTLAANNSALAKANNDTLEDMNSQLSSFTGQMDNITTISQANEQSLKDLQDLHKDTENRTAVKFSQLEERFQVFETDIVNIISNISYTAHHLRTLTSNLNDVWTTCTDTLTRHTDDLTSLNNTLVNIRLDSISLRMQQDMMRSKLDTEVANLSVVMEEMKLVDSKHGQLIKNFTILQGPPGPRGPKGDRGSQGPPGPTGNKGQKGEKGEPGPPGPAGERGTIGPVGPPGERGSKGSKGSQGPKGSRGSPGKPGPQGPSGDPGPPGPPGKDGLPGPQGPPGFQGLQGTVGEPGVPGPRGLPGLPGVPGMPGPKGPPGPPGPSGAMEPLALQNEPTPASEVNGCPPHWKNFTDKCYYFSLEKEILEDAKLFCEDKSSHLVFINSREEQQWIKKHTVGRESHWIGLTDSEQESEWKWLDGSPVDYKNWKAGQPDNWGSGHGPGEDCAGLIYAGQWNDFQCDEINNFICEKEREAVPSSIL
PILRa (Mus musculus), Q2YSF3, sequence (Q2YSF3 entry or part of it): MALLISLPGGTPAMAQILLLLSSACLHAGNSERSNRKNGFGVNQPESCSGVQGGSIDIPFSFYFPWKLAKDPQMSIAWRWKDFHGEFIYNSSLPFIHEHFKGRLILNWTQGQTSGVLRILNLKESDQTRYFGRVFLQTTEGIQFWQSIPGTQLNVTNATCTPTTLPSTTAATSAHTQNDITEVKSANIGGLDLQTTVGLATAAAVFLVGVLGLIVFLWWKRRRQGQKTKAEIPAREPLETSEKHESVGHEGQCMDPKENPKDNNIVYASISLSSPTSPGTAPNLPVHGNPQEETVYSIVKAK
Regenerating Gene IV (Homo sapiens), Q9BYZ8, sequence (Q9BYZ8 whole entry, looked up): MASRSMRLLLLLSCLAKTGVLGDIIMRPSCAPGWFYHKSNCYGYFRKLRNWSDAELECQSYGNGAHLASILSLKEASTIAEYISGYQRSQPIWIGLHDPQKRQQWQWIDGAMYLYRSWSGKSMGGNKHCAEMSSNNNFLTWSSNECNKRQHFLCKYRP
Avaren (Actinomycete K97), sequence (chain, as listed by the source): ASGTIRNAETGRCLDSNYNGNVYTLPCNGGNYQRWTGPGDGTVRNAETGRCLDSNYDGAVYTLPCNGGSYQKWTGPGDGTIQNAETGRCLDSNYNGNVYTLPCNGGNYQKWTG
PILRb (Mus musculus), Q2YSF2, sequence (Q2YSF2 entry or part of it): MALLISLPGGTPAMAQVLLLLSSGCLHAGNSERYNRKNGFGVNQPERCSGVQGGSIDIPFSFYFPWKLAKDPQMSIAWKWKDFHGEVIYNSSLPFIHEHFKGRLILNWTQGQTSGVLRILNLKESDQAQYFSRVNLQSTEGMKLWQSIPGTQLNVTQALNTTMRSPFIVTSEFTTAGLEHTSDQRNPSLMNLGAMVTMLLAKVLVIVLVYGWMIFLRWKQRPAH

For CHI3L1 (Homo sapiens), P36222, the “glycan array binding signal (z-score)” value [1] was -0.129 and the “glycan array binding signal (z-score)” value (Gal(b1-3)GlcNAc6S) was 0.72.

For PILRb (Mus musculus), Q2YSF2, the “glycan array binding signal (z-score)” value (Gal(b1-3)GlcNAc) was -0.113.

PILRa (Mus musculus), Q2YSF3 was tested, and the “glycan array binding signal (z-score)” value [2] was 0.063.

In the case of MpAFP RI GFP (Marinomonas primoryensis), the “glycan array binding signal (z-score)” value [3] was 2.74 and the “glycan array binding signal (z-score)” value [4] was -0.369.

In the case of Avaren (Actinomycete K97), the “glycan array binding signal (z-score)” value [3] was 1.53.

With Siglec-8 (Homo sapiens), Q9NYZ4 the “glycan array binding signal (z-score)” value [5] was 0.797.

In the case of “Regenerating Gene IV (Homo sapiens), Q9BYZ8”, the “glycan array binding signal (z-score)” value [6] was -0.208.

With SRLC (Mus musculus), Q8VIF6 the “glycan array binding signal (z-score)” value [4] was 4.49.
